Data published in the supplement of paper PMC10515830.
Counter-ions that a name gives are not always drawn.

Legend:
Details in all cases: 10 µM; exposure time 6 h
[1] = tested on: Danio rerio larvae (5 dpf); test: difference in excitability vs DMSO (percentage points); higher = more excitable than DMSO
How it was run: (§1)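 Wild-type 5 dpf zebrafish larvae in 96-well plates were given 100 µL egg water containing library compound at 10 µM final for 6 h. After 3 h of exposure, plates at 28.5 ℃ were photographed every 6 s during a 3-h programme of moving lines and 100 ms, 400Hz tones. Z-LaP Tracker (a DeepLabCut model) quantified each behaviour, averaged over 48 larvae per compound. Values are the compound mean minus the DMSO-vehicle control, in percentage points.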

[2] = tested on: Danio rerio larvae (5 dpf); test: difference in startle response vs DMSO (percentage points); higher = stronger startle than DMSO
How it was run: as §1

[3] = tested on: Danio rerio larvae (5 dpf); test: difference in activity during first hour vs DMSO (percentage points); higher = more activity than DMSO
How it was run: as §1

[4] = tested on: Danio rerio larvae (5 dpf); test: difference in habituation to acoustic stimuli vs DMSO (percentage points); higher = more habituation than DMSO
How it was run: as §1

[5] = tested on: Danio rerio larvae (5 dpf); test: difference in combined optomotor response to red, green and blue moving lines vs DMSO (percentage points); higher = stronger optomotor response than DMSO
How it was run: as §1

Row | Compound | difference in excitability [1] | difference in startle response [2] | difference in activity during first hour [3] | difference in habituation to acoustic stimuli [4] | difference [5]
1 | COc1ccc2c(c1)c(CC(=O)O)c(C)n2C(=O)c1ccc(Cl)cc1 [Indomethacin] | -1.03 | 1.79 | 2.47 | 6.54 | 1.47
2 | CCC(=O)NCC[C@@H]1CCc2ccc3c(c21)CCO3 [Ramelteon] | 33 | 0.219 | -13.3 | -1.29 | 6.65
3 | C[C@@H](NCCCc1cccc(C(F)(F)F)c1)c1cccc2ccccc12 [Cinacalcet (hydrochloride)] | -1.68 | 0.605 | 10.2 | -9.83 | -16.5
4 | Cc1cccc(C)c1OCC(C)N (stereo not given) [Mexiletine (hydrochloride)] | 9.5 | 1.48 | -2.5 | -10.3 | 1.04
5 | C[C@]12C=CC(=O)C=C1CC[C@@H]1[C@@H]2C(=O)C[C@@]2(C)[C@H]1CC[C@]2(O)C(=O)CO [Prednisone] | 14.1 | 2.97 | -14.4 | 6.62 | -4.57
6 | O=C1Nc2ccc(Cl)cc2[C@@](C#CC2CC2)(C(F)(F)F)O1 [Efavirenz] | 10.7 | -10.7 | -17.8 | -12.8 | -17.4
7 | CC(C)C[C@H](NC(=O)CNC(=O)c1cc(Cl)ccc1Cl)B1OC(=O)C(CC(=O)O)(CC(=O)O)O1 | -1.67 | 1.83 | 2.45 | 4.21 | 5.88
8 | Cc1ccccc1N1C(=O)c2cc(S(N)(=O)=O)c(Cl)cc2NC1C (stereo not given) [Metolazone] | 5.2 | 4.85 | -12.7 | 0.578 | 1.31
9 | O=c1ccc2ccc(OCCCCN3CCN(c4cccc5sccc45)CC3)cc2[nH]1 [Brexpiprazole] | 13.2 | -1.39 | 25.4 | -17.4 | -9.77
10 | C=CC[N+]1([C@H]2C[C@H]3[C@@H]4CC[C@H]5C[C@H](O)[C@@H](N6CCOCC6)C[C@]5(C)[C@H]4CC[C@]3(C)[C@H]2OC(C)=O)CCCC1 [Rocuronium (bromide)] | 14.3 | -3.01 | -1.74 | 4.51 | -2.53
11 | CN(CCOc1ccc(NS(C)(=O)=O)cc1)CCc1ccc(NS(C)(=O)=O)cc1 [Dofetilide] | -1.01 | -4.06 | 7.17 | 7 | 7.94
12 | CCN(CC)CCOC(=O)C1(C2CCCCC2)CCCCC1 [Dicyclomine (hydrochloride)] | 9.55 | -4.86 | -8.86 | -5.06 | -3.96
13 | CC1=NN(c2ccc(C)c(C)c2)C(=O)/C1=N\Nc1cccc(-c2cccc(C(=O)O)c2)c1O [Eltrombopag] | 19.6 | -0.303 | 17.7 | 1.01 | -0.694
14 | COc1ccc(NC(=O)c2ccc(C(=N)N(C)C)cc2)c(C(=O)Nc2ccc(Cl)cn2)c1 [Betrixaban] | 11.6 | 2.94 | 2.19 | 5.98 | 7.59
15 | C=CC(=O)Nc1cc(Nc2nccc(-c3cn(C)c4ccccc34)n2)c(OC)cc1N(C)CCN(C)C | 8.96 | -2.41 | -13.4 | -6.69 | 2.87
16 | Clc1ccc(COC(Cn2ccnc2)c2ccc(Cl)cc2Cl)cc1 (stereo not given) [Econazole (nitrate)] | 7.22 | -9.26 | -22.1 | -11.9 | -16.9
17 | CO/N=C(\C(=O)N[C@@H]1C(=O)N2C(C(=O)O)=C(COC(C)=O)CS[C@H]12)c1csc(N)n1 [Cefotaxime (sodium salt)] | 0.947 | 0.752 | 4.74 | 6.08 | 3.19
18 | COc1ccc(-n2nc(C(N)=O)c3c2C(=O)N(c2ccc(N4CCCCC4=O)cc2)CC3)cc1 [Apixaban] | -0.692 | -6.58 | 1.99 | 4.29 | 10.4
19 | Nc1ccc(C(=O)NCC(=O)O)cc1 [4-Aminohippuric Acid] | 3.62 | 5.22 | 3.44 | -0.693 | 7.16
20 | CCC1(C)CC(=O)NC1=O (stereo not given) [Ethosuximide] | 2.89 | 4.52 | -3.89 | 4.09 | 0.956
21 | Cc1cn([C@H]2C[C@H](N=[N+]=[N-])[C@@H](CO)O2)c(=O)[nH]c1=O [Zidovudine] | 4.38 | -2.12 | 0.0973 | 1.67 | 6.8
22 | CC1(C)NC(=O)N(c2ccc([N+](=O)[O-])c(C(F)(F)F)c2)C1=O [Nilutamide] | 3 | -2.08 | -12.2 | 3.08 | -5.94
23 | CC12CC3CC(C)(C1)CC(N)(C3)C2 [Memantine (hydrochloride)] | 4.15 | -1.38 | 1.52 | 2.49 | 3.21
24 | CC=CC1=C(C(=O)O)N2C(=O)[C@@H](NC(=O)[C@H](N)c3ccc(O)cc3)[C@H]2SC1 [Cefprozil] | 11.3 | -8.07 | 1.23 | 4.8 | -4.03
25 | C=CC1=C(C(=O)O)N2C(=O)[C@@H](NC(=O)/C(=N\OCC(=O)O)c3csc(N)n3)[C@H]2SC1 [Cefixime] | -0.725 | -0.605 | 11.6 | 8.39 | 10.8
26 | CC(=O)Oc1cc2c(s1)CCN(C(C(=O)C1CC1)c1ccccc1F)C2 (stereo not given) [Prasugrel] | -1.17 | 0.187 | -0.362 | 8.33 | 9.86
